This is an account of results in PubChem BioAssay AID1645875 (National Center for Advancing Translational Sciences (NCATS), 2021).

Results filed as inconclusive are left out. Activity calls are given as the source filed them. Calls come from the whole dose curve; as a rule, active = well fitted inhibition curve with a large enough effect; inconclusive = small, poorly fitted or top-dose-only effect; inactive = no such curve, though single readings can be large or run the other way.

The target of this test is N-terminal Xaa-Pro-Lys N-methyltransferase 1 (Homo sapiens) (UniProt Q9BV86). Nature of the test: Orthogonal qHTS for Inhibitors of N-terminal methyltransferase 1 (NTMT1): ThioGlo Assay. The following applies: NTMT1 SAHH-coupled ThioGlo fluorescence, 30 min; series mostly up to 84.5 µM; activity, negative = inhibition: at the top concentration. The text has this: Assay Submitter (PI): Rong Huang Ph.D. Purdue University, West Lafayette, IN 47907 The N-terminal methytransferase 1 is the first methyltransferase that methylates protein alpha-N-amines and plays an important role in regulating cell mitosis, chromatin interactions and DNA repair. It is observed to be over-expressed in various cancer patient tissues like malignant melanoma and colorectal cancer tissues. Knockdown of NTMT1 in cancer cells causes cell mitotic defects and enhances sensitivity to DNA damaging chemotherapeutics. […] These critical cellular processes in which NTMT1 is implicated, coupled with emerging links to cellular dysfunction, strengthen the inference that NTMT1 is a compelling novel anticancer target. Progress have been made in understanding the molecular properties of NTMT1 and the biological consequences of protein alpha-N-terminal methylation, but there are no specific small molecule probes available for NTMT1 to fully characterize its MTase activity. To address this unmet need, a panel of assay is created and established to enable quantitative high-throughput screening (qHTS) for novel, potent, and selective small molecule NTMT1 inhibitors. Two orthogonal qHTS that use different reagents (ThioGlo vs. MTaseGlo) are developed for primary robotic screening against the NCATS chemical library of more than 400,000 small molecules. Identified inhibitors are reacquired, validated, and further characterized. […] Early Translation Branch (ETB) National Center for Advancing Translational Sciences (NCATS) National Institute of Health (NIH)
Chain of N-terminal Xaa-Pro-Lys N-methyltransferase 1 (Homo sapiens) (Q9BV86 whole entry, looked up): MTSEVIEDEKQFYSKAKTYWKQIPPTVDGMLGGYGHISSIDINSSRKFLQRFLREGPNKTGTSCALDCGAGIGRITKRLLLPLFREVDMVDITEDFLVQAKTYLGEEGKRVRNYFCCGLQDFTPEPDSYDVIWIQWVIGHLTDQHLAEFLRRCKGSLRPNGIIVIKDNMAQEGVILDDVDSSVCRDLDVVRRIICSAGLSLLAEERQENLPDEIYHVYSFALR
Materials: NTMT1 enzyme, substrate SPKRIA, control peptide RCC1-6 is provided by the Huang laboratory. MTaseGlo Assay: PROTOCOL TABLE; SEQUENCE No. (e.g., 1, 2, 3, etc.); […] (e.g., Cells, Incubation, Reagent, etc.); VALUE; DESCRIPTION 1; Enzyme; 3 uL; Dispense enzyme mixture (final concentrations of 125 nM NTMT1) into Greiner 1536-well black / solid bottom assay plate (Greiner Bio One, Monroe, NC). 2; Compounds; 23 nL; Compounds (at various concentration) and 1uM final concentration of RCC1-6 (SPKRIA) control were transferred via a Kalypsys Pin Tool (Wako USA) equipped with a 1536-slotted pin array (Wako Automation, Richmond, VA). 3; Incubation; 1 min; Incubate at room temperature. 4; Substrate; 1 uL; Dispense 1 uL of substrate solution (100uM SAM, 10uM SAHH, 15uM ThioGlo3 final concentration) was added to the wells bringing the final assay volume to 4uL. The assay plate was covered with metal lids. 5; Detection; Fluorescence; Initial fluorescence readout (background signal) was detected using the ViewLux microplate imager with an excitation filter of 340 nm and 450 nm emission filter. 6; Incubation; 30 min; Assay plates were incubation at room temperature in the dark. 7; Detection; Fluorescence; Final fluorescence readout was detected using the ViewLux microplate imager with an excitation filter of 340 nm and 450 nm emission filter. The data was normalized to the background fluorescence.
(Quantitative high-throughput screening tests each substance at several concentrations.)
Turning to `COc1cc2c(NC3CCN(C(C)C)CC3)nc(N3CCCN(CC4CCCCC4)CC3)nc2cc1OCCCN1CCCC1`, the Potency was 12.3 µM (active). Regarding `COc1cc2c(NC3CCN(C)CC3)nc(N3CCCN(C)CC3)nc2cc1OCCCCCN`, the Potency was 30.8 µM (active). Turning to `COc1ccc(-c2nnc3n2N=C(c2c(OC)cccc2OC)CS3)cc1OC`, the “activity, negative = inhibition” value is 25% (inactive). As for `COc1cccc(C2=Nn3c(nnc3-c3ccccc3C)SC2)c1`, the Potency was 27.4 µM (active). For `CCNC(=O)c1noc(-c2cc(C(C)C)c(O)cc2O)c1-c1ccc(CN2CCOCC2)cc1`, the “activity, negative = inhibition” value is -4.32% (inactive). As to `COc1ccc(-c2cc3c(C)nc(N)nc3n(C3CCC(OCCO)CC3)c2=O)cn1` (stereo not given), the Potency is 13.9 µM (active). `CC(C)c1cc2c(c(O)c1O)[C@@]13CCCC(C)(C)[C@@H]1[C@H](OC3=O)C2=O`: the Potency is 9.67 µM (active). `CC[N+](CC)(CC)CCOc1cccc(OCC[N+](CC)(CC)CC)c1OCC[N+](CC)(CC)CC`: the Potency was 0.614 µM (active).

With `COc1cc2c(NC3CCN(C(C)C)CC3)nc(N3CCCCCC3)nc2cc1OCCCN1CCCC1`, the Potency was 38.8 µM (active). As to `Cc1cccc(C)c1OCC(N)C(C)C` (stereo not given), the Potency is 1.54 µM (active).

For the molecule `CC(C)c1cc(CNc2nc(Nc3cc(C4CC4)[nH]n3)cc(N3CCN(C)CC3)n2)on1`, the Potency was 7.84 µM (active).

For `COc1ccc(C2=Nn3c(nnc3-c3ccccc3F)SC2)cc1OC1CCCC1`, the “activity, negative = inhibition” value was -26.7% (inactive). Consider `CC(C)c1cc2c(c(O)c1O)[C@@]13CCCC(C)(C)C1[C@@H](O)[C@@H]2OC3=O` (stereo not given in full), for which the Potency is 12.2 µM (active). Regarding `COc1ccc(C2=Nn3c(nnc3-c3ccccc3C)SC2)cc1OC`, the Potency was 34.5 µM (active). With `O=C1NC(=O)/C(=C/c2ccc(-c3ccc(F)cc3O)o2)S1`, the Potency is 30.8 µM (active). With `Cc1ccc(S(=O)(=O)Nc2cnccc2C(=O)Nc2nc(-c3cccc(C)c3)cs2)cc1`, the “activity, negative = inhibition” value is -29.8% (inactive). On to `NCCOc1cc(C(=O)Nc2cc(OCCN)c3ccccc3n2)nc(C(=O)Nc2cc(OCCN)c3ccccc3n2)c1`, for which the Potency is 19.4 µM (active). On to `COc1cccc(C(=O)NCCNc2nc3cc(C)cc(C)c3cc2C#N)c1`, for which the Potency was 44.1 µM (active). In the case of `COc1cc2nc(N3CCOCC3)nc(NC(C)C)c2cc1OC`, the “activity, negative = inhibition” value was 82.2% (inactive). Regarding `Clc1ccc(Nc2nnc(Cc3ccncc3)c3ccccc23)cc1`, the Potency was 62.2 µM (active). For the molecule `NC(=O)c1cccc(-c2cc(OC(=O)NC3CCCCC3)ccc2O)c1`, the “activity, negative = inhibition” value is -7.27% [at 114 µM] (inactive). As to `NCC(O)C1CCCCCCC1` (stereo not given), the “activity, negative = inhibition” value is 4.12% (inactive). In the case of `Cc1cccc(NC(=O)c2c(NC(=O)c3ccccc3)sc3c2CCCC3)c1`, the “activity, negative = inhibition” value is -8.87% (inactive). On the same count and under the same terms, the result for `COc1cc2c(NC3CCN(C(C)C)CC3)nc(N3CCCCC3)nc2cc1OCCCN1CCCCC1` reads 5.1% (inactive). In the case of `Cc1[nH]c(/C=C2\C(=O)Nc3cc(-c4ccccc4)ccc32)c(C)c1CCC(=O)O`, the Potency is 9.87 µM (active). With `Nc1ccc(C(=O)Nc2cccc(-c3nc(N4CCOCC4)c4oc5ncccc5c4n3)c2)cn1`, the Potency is 22.1 µM (active). For the molecule `Fc1cc(-c2cccc3ncc(-c4cnn(C5CCNCC5)c4)nc23)cc(F)c1CN1CCOCC1`, the Potency was 34.5 µM (active).

Take `COc1cc2c(NC3CCN(C4CCCCC4)CC3)nc(N3CCCN(C)CC3)nc2cc1OCCOCCN(C)C`: the Potency is 43.5 µM (active).

Regarding `CNC(=O)c1ccccc1Nc1cc(Nc2ccc(N3CCOCC3)cc2OC)ncc1C(F)(F)F`, the Potency was 8.79 µM (active).

Take `COc1cc2c(NC3CCN(C(C)C)CC3)nc(N3CCCN(CC4CCCCC4)CC3)nc2cc1OCCCN1CCCCC1`: the “activity, negative = inhibition” value was 198% (inactive). As for `Cc1cc(N2CCOCC2)cc2[nH]c(-c3c(NC[C@@H](O)c4cccc(Cl)c4)cc[nH]c3=O)nc12`, the Potency is 13.9 µM (active). Still for that read-out and setting: the result for `Fc1cc(Nc2nc(-c3ccncc3)nc3ccccc23)ccc1N1CCNCC1` reads 21.8 µM (active). Take `COc1cc2c(NC3CCN(C(C)C)CC3)nc(N3CCCN(c4ccccc4)CC3)nc2cc1OCCCN1CCCC1`: the Potency was 55.5 µM (active). On to `OCCn1cc(-c2cnc3nnn(Cc4ccc5ncccc5c4)c3n2)cn1`, for which the Potency is 17.5 µM (active).

In the case of `C[C@]12C[C@H](O)[C@H]3[C@@H](CCC4=CC(=O)CC[C@@]43C)[C@@H]1CC[C@@H]2C(=O)CO`, the “activity, negative = inhibition” value is 4.72% (inactive). Same read-out and setting: the result for `O=C(Nc1ccc(S(=O)(=O)C(F)(F)F)cc1)C1=CCN(c2ncccc2C(F)(F)F)CC1` reads 49.9% [at 114 µM] (inactive). Take `COc1cc2nc(N3CCN(C(=O)c4ccco4)C4CCCCC43)nc(N)c2cc1OC` (stereo not given): the Potency was 55.5 µM (active). Consider `COc1c/c(=C2\C=c3ccccc3=N2)[nH]/c1=C/c1[nH]c(C)cc1C`, for which the Potency was 24.8 µM (active).

On to `Cc1cc(O)c2c(c1)C(=O)c1cc(O)cc(O)c1C2=O`, for which the Potency was 27.4 µM (active). With `COc1cc2c(NC3CCN(C(C)C)CC3)nc(N3CCCCC3)nc2cc1OCCOCCN(C)C`, the Potency is 34.5 µM (active).
